TDP1 block = qHTS Assay for Inhibitors of Tyrosyl-DNA Phosphodiesterase (TDP1) | Tyrosyl-DNA phosphodiesterase 1 (Homo sapiens), Q9NUW8 | recombinant TDP1, AlphaScreen DNA substrate cleavage | Potency, µM (top dose mostly 130 µM), actives largely listed as inhibitors | 350,000 tested, 0.28% active; note: nearly all actives have a fitted effect of over 40% in size
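Enzyme-compound mixtures sat 15 min at room temperature, followed by a 5 min reaction with 15 nM final substrate and 10 min with AlphaScreen beads. Recombinant human Tdp1 was used at 1 nM final.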
BAZ2B inh = qHTS Assay for Inhibitors of BAZ2B; Bromodomain adjacent to zinc finger domain protein 2B (Homo sapiens), Q9UIF8; AlphaScreen BAZ2B-H3K14Ac peptide displacement; Potency, µM (highest dose often 114 µM), actives largely listed as inhibitors; 360,000 tested, 4.4% active; note: nearly all actives have a fitted effect of over 60% in size
Target sequence (Q9UIF8 whole entry, looked up, the tested form may be a part): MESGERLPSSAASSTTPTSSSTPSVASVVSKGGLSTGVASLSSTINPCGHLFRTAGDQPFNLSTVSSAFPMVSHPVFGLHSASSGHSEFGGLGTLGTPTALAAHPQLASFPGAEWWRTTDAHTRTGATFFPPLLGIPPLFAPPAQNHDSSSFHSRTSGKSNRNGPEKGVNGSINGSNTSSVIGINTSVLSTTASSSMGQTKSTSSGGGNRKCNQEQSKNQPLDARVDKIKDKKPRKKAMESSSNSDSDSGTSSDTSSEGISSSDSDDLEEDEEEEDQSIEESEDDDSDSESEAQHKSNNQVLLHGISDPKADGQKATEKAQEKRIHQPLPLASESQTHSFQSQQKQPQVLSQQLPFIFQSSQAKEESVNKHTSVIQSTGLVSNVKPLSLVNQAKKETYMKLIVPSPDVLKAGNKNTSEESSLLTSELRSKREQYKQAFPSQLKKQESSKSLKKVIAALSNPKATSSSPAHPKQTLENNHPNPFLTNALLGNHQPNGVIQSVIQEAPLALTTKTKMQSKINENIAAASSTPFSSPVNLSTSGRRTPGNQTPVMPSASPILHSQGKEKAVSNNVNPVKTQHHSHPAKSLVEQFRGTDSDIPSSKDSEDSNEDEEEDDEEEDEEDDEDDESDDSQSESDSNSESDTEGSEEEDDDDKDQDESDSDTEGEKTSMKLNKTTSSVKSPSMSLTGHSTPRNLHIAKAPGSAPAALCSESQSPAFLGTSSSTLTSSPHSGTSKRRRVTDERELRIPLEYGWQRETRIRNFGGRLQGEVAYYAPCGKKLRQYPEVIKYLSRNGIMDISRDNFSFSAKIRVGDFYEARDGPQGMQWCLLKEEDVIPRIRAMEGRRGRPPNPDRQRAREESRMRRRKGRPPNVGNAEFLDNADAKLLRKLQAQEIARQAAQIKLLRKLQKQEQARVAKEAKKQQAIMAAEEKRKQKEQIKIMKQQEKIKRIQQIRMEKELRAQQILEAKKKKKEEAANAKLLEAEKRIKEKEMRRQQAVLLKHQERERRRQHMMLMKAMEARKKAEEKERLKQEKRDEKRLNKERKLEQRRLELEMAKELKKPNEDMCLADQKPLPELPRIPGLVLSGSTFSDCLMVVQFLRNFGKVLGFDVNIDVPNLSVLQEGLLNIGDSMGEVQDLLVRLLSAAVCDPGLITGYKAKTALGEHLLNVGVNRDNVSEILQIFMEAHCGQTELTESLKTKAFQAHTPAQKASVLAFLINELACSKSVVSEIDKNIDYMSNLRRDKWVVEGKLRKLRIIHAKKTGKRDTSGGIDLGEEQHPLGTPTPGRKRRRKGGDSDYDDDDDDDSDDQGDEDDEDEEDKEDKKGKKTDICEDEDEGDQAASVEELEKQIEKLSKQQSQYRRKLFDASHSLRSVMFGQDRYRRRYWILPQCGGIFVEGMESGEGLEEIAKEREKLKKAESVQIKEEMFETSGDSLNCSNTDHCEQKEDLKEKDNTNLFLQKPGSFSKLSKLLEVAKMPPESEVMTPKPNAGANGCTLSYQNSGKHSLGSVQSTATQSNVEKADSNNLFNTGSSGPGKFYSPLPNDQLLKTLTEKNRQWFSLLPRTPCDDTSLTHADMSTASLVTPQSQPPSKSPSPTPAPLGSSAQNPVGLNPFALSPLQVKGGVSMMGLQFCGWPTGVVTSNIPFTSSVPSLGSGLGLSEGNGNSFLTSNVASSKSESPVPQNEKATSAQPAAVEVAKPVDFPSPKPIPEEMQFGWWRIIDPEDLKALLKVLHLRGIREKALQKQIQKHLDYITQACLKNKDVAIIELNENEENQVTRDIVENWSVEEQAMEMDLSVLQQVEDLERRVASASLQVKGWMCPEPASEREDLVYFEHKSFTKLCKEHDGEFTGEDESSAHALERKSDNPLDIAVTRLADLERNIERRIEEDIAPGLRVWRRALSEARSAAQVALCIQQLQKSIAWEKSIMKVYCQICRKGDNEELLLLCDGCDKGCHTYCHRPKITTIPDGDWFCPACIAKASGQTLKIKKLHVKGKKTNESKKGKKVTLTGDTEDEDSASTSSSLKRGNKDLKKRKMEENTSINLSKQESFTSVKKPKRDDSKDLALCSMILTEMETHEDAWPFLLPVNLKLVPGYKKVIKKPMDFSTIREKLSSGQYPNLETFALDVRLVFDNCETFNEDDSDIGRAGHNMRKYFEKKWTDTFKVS
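AlphaScreen displacement of biotin-H3(5-23)K14Ac peptide (50 nM final) from BAZ2B (50 nM final) in PBS pH 7.4, 0.01% Tween-20; complex preformed 30 min RT, then compounds (top 110 uM) 30 min RT, beads 20 min dark.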
G9a block = qHTS Assay for Inhibitors of Histone Lysine Methyltransferase G9a; Histone-lysine N-methyltransferase EHMT2 (Homo sapiens), Q96KQ7; G9a H3K9 monomethylation, AlphaScreen, 2 h; Potency, µM (doses to about 102 µM), usual class: inhibitors; 350,000 tested, 8.8% active; note: nearly all actives have a fitted effect of over 75% in size
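AlphaScreen read-out: biotin-H3K9 peptide (500 nM) methylation by 20 nM enzyme with 20 uM SAM, 2 h at room temperature after 15 min compound preincubation; anti-monomethyl H3K9 antibody plus donor/acceptor beads, 10 min dark.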
Sfp PPTase inh = qHTS Assay for Inhibitors of Bacillus subtilis Sfp phosphopantetheinyl transferase (PPTase). 4'-phosphopantetheinyl transferase ffp (Bacillus subtilis), Q9F4F7. Biochemical Sfp PPTase activity, qHTS. Potency, µM, most hits filed as inhibitors. 310,000 tested, 3.5% active;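 note: the enzyme is Sfp with the accession as filed and its product quenches rhodamine fluorescence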
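Buffer: 50 mM Hepes-Na pH 7.6, 10 mM MgCl2, 0.01% Nonidet P-40, 0.01% BSA. Enzyme 15 nM, pre-exposed to compound 15 min; substrates then added and fluorescence change tracked over 30 min.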
HP1b binding inh = HTS for Inhibitors of HP1-beta Chromodomain Interactions with Methylated Histone Tails; AlphaScreen HP1-beta / biotin-H3K9me3 peptide binding; Potency, µM (series often up to 114 µM), usual class: inhibitors; 390,000 tested, 0.56% active; AID 540317, 2011; note: nearly all actives have a fitted effect of over 70% in size
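AlphaScreen: HP1-beta (50 nM) preformed 30 min with biotin-H3(1-18)K9me3 peptide (50 nM) in PBS pH 7.4, 0.01% Tween-20. Compound added for 30 min at RT, then streptavidin donor/nickel chelate acceptor beads (10 ug/mL) for 30 min.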
JMJD2A Tudor inh = qHTS Assay for Inhibitors of JMJD2A-Tudor Domain | Potency, µM (titrated, usually from 114 µM), actives largely listed as inhibitors | Lysine-specific demethylase 4A (Homo sapiens), O75164 | AlphaScreen JMJD2A-Tudor / H3K4me3 peptide binding | AID 504339, 2011 | 390,000 tested, 4.4% active; note: nearly all actives have a fitted effect of over 50% in size
Large screens that a line does not name were inactive. The list is not random: actives were taken first. Their share in the collection is about 12%. Calls come from the whole dose curve; as a rule, active = well fitted curve in the direction sought with a large enough effect; inconclusive = small, poorly fitted or top-dose-only effect, or another doubt; inactive = no such curve, though single readings can be large; an effect the other way counts as inactive or inconclusive.

CCn1nc(C)cc1-c1nnc(SCC(=O)Nc2ccccc2)n1CCCOC	none (no result: G9a block)
COc1cccc(C(=S)N2CCCC2)c1OC	G9a block 8.9µM, Sfp PPTase inh 50µM, HP1b binding inh inconclusive
COc1ccc(N2CCN(CC(O)COc3ccc(C(C)(C)C)cc3)CC2)cc1 (stereo unspecified)	BAZ2B inh inconclusive, G9a block inconclusive, JMJD2A Tudor inh 79µM (no result: TDP1 block, Sfp PPTase inh)
O=C(N/N=C/c1ccc(OCc2ccc(F)cc2)cc1)c1ccccc1	none
COc1ccc(N2CCN(C(=O)Nc3cccc(C(F)(F)F)c3)CC2)cc1	BAZ2B inh inconclusive, G9a block 13µM, JMJD2A Tudor inh inconclusive
COc1cc(Cc2nccc3cc(OC)c(OC)cc23)c(S(=O)(=O)O)cc1OC	none (no result: TDP1 block)
CCCN1C(=O)/C(=c2\sc3nc(=O)c(Cc4ccc(C)cc4)nn3c2=O)c2ccccc21	BAZ2B inh inconclusive, Sfp PPTase inh 20µM, HP1b binding inh inconclusive, JMJD2A Tudor inh inconclusive (no result: G9a block)
CCN(CC)S(=O)(=O)c1ccc(N2CCOCC2)c(NC(=O)CNCCc2ccccc2)c1	BAZ2B inh 50.1µM, G9a block 11.2µM, JMJD2A Tudor inh 39.8µM
C/C(=N\Nc1ccccc1[N+](=O)[O-])c1ccccc1O	TDP1 block inconclusive, BAZ2B inh 2.5µM, G9a block 18µM, HP1b binding inh inconclusive, JMJD2A Tudor inh 2.8µM
Cc1cccc(NC(=O)CNC(=O)Cn2cc(C(F)(F)F)cc(Cl)c2=O)c1C	G9a block inconclusive (no result: Sfp PPTase inh)
S=c1[nH]nc(-c2ccccc2)n1Cc1ccccc1	JMJD2A Tudor inh 11µM
Cc1ccc(C)c(Cn2cc(S(=O)(=O)c3ccc(Cl)cc3)c(=O)c3cc(F)ccc32)c1	none (no result: Sfp PPTase inh)
Fc1ccc(CSc2nnc(-c3cnccn3)n2Cc2ccco2)cc1	none
COc1ccc(NS(=O)(=O)c2ccc(C(=O)N3CCN(c4ccc(F)cc4)CC3)cc2)cc1	none (no result: BAZ2B inh, G9a block, Sfp PPTase inh)
COC(=O)[C@H]1C[C@@H]2CC[C@@H](O)C[C@@H]2N1Cc1c(F)cccc1Cl	none (no result: BAZ2B inh, G9a block, HP1b binding inh, JMJD2A Tudor inh)
CCOc1ccc(NC(=O)c2sc3nc4c(c(-c5ccc(OC)cc5)c3c2N)C(=O)CC(C)(C)C4)cc1	none (no result: TDP1 block, Sfp PPTase inh)
Cc1ccc(S(=O)(=O)N2CCc3ccccc3C2CC(=O)O)cc1 (stereo unspecified)	G9a block 79µM (no result: TDP1 block)
COc1cc2c(cc1OC)CN(C(=O)c1ccc(OC)c(S(=O)(=O)N3CCCC3)c1)CC2	G9a block inconclusive (no result: Sfp PPTase inh)
O=C(Nc1ccccc1F)Nc1ccccc1F	none
COC(=O)c1c(NC(=O)CN2C(=O)NC3(CCc4ccccc4C3)C2=O)sc2c1CCCCC2 (stereo unspecified)	none
O=C(c1cccs1)c1no[n+]([O-])c1C(=O)c1cccs1	BAZ2B inh inconclusive, G9a block 10µM, Sfp PPTase inh 32µM, JMJD2A Tudor inh inconclusive
CC(=O)NS(=O)(=O)c1ccc(NC(=S)NC(=O)C2CCC2)cc1	G9a block inconclusive
CCCC(=O)NNc1c2ccccc2nc2ccccc12	none
CC(=O)N(Cc1cccnc1)c1nc2c(C)cccc2s1	none (no result: Sfp PPTase inh)
Cc1cccc(NC(=O)CSc2nc3ccc(NC(=O)c4ccccc4)cc3s2)c1	none (no result: Sfp PPTase inh)
O=C(Nc1cc(Sc2ccccn2)cc([N+](=O)[O-])c1)c1ccc([N+](=O)[O-])cc1	BAZ2B inh inconclusive, JMJD2A Tudor inh 3.2µM
COc1ccc(-c2nn(-c3ccccc3)cc2/C=C2/SC(=S)N(CCC(=O)O)C2=O)c(C)c1	TDP1 block 40µM, BAZ2B inh 50µM, G9a block 40µM, HP1b binding inh inconclusive, JMJD2A Tudor inh 25µM
CCOc1ccc(-c2nc(SCC(=O)c3ccccc3)n[nH]2)cc1	G9a block 14µM, JMJD2A Tudor inh 25µM (no result: Sfp PPTase inh)
Cc1c(NC(=O)C(CC(=O)O)NCc2ccco2)c(=O)n(-c2ccccc2)n1C (stereo unspecified)	BAZ2B inh 50µM, G9a block inconclusive, JMJD2A Tudor inh 5µM
CCSc1nnc(NC(=O)c2nc(S(=O)(=O)Cc3ccc(F)cc3)ncc2Cl)s1	BAZ2B inh inconclusive, JMJD2A Tudor inh 2.82µM (no result: G9a block)
COc1ccc(CCNC(=O)c2ccc(CNS(=O)(=O)c3ccc(C(C)(C)C)cc3)cc2)cc1OC	none
Cc1ccc(-n2ncc3c(N4CCN(CCO)CC4)ncnc32)cc1Cl	none (no result: Sfp PPTase inh)
COc1ccc(NC(=O)CCNC(=O)c2ccc([N+](=O)[O-])cc2)cc1S(=O)(=O)N1CCOCC1	G9a block inconclusive (no result: Sfp PPTase inh)
CCN1C(=O)/C(=C\c2cn(CCC#N)nc2-c2ccc(F)cc2)SC1=S	BAZ2B inh 35µM, G9a block 35µM, Sfp PPTase inh inconclusive, HP1b binding inh inconclusive, JMJD2A Tudor inh 22µM
Oc1cccc(Nc2cc(-c3ccccc3)ncn2)c1	BAZ2B inh 50µM, G9a block inconclusive (no result: Sfp PPTase inh)
O=C(NCc1ccccc1)c1nc[nH]c1C(=O)NCc1ccccc1	BAZ2B inh inconclusive, G9a block 50µM
COc1ccc(C(=O)OCc2nc(N)nc(Nc3ccccc3C)n2)cc1OC	BAZ2B inh inconclusive
CCCOc1ccc(N2C(=O)CC(NCCc3ccc(S(N)(=O)=O)cc3)C2=O)cc1 (stereo unspecified)	G9a block 35µM
Cc1cc(-c2csc(NC(=O)C3=COCCO3)n2)c(C)n1C	G9a block 50.1µM (no result: Sfp PPTase inh)
CC(=O)NNC(=O)CN1C(=O)/C(=C/c2ccccc2)SC1=S	none
CCCCOc1ccc(C(=O)N2CCN(CC(=O)Nc3ccc(C)cc3)CC2)cc1OC	none
Nc1ccccc1C(=O)NCc1ccccc1	JMJD2A Tudor inh 35µM
Cc1cc(C)nc(SCc2n[nH]c(=S)n2C)n1	G9a block 7.1µM, JMJD2A Tudor inh 40µM
CCc1nn(C(C)C(=O)N2CCN(c3ccc(OC)cc3)CC2)c(=O)c2cc3occc3n12 (stereo unspecified)	G9a block inconclusive
O=S(=O)(c1ccc(Cl)cc1)n1c(Cc2ccccc2)nc2ccccc21	G9a block inconclusive
O=C(COc1ccc2oc(-c3ccco3)cc(=O)c2c1)N1CCCCC1	TDP1 block 56µM, BAZ2B inh 50µM, G9a block inconclusive, HP1b binding inh inconclusive
C=CCn1c(Cc2cccs2)nnc1SCC(=O)Nc1ccc(OC)c(OC)c1	none

Compound activity (PubChem)
